Reference: PubChem BioAssay AID1159580 (chemical genetic matrix, 2015)
Several values for one entry are separate records, joined by “and”; a condition that tells them apart may be missing. Equal entries are not always repeated. In all, about 5,500 compounds went through this assay and about 2,000 (36%) were called active. About 18% were inconclusive and are not listed. No stated cut-off is given here; in the data, active means normalized growth mostly below about 0.91 (no sharp cut-off); inconclusive means no clear call, values can overlap the other calls; inactive means mostly above about 0.92. The list shows a part of the results.

Experiment: chemical genetic growth profiling, strain panel (AID 1159580);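 further: tested at 20 µM; growth read once vehicle control cultures reached saturation at 30 °C; 1 = growth at the plate median or of vehicle wells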
Conditions: S. cerevisiae deletion strains, growth OD

Measured: normalized growth

COc1cc2c(c(OC)c1OC)-c1ccc(OC)c(=O)cc1[C@@H](NC(C)=O)CC2
inactive: locus YAL013W, strain DEP1, stronger effect = lower value 1.02 | locus YAL021C, strain ccr4, stronger effect = lower value 1.01 | locus YAL026C, strain drs2, stronger effect = lower value 1 | locus YAL030W, strain snc1, stronger effect = lower value 0.988 | locus YBL061C, strain skt5, stronger effect = lower value 1 | locus YBR009C, strain hhf1, stronger effect = lower value 0.985 | locus YBR021W, strain FUR4, stronger effect = lower value 1.04 | locus YBR023C, strain chs3, stronger effect = lower value 0.998 | locus YBR171W, strain sec66, stronger effect = lower value 1.01 | locus YBR229C, strain ROT2, stronger effect = lower value 1.02 | locus YBR231C, strain swc5, stronger effect = lower value 1.02 | locus YBR279W, strain paf1, stronger effect = lower value 1 | locus YCL011C, strain gbp2, stronger effect = lower value 1 | locus YCL016C, strain dcc1, stronger effect = lower value 0.986 | locus YCL029C, strain bik1, stronger effect = lower value 1.03 | locus YCL069W, strain vba3, stronger effect = lower value 1 | locus YCR088W, strain abp1, stronger effect = lower value 1.01 | locus YDL005C, strain med2, stronger effect = lower value 1.01 | locus YDL035C, strain GPR1, stronger effect = lower value 1.02 | locus YDL040C, strain nat1, stronger effect = lower value 1.01 | locus YDL074C, strain BRE1, stronger effect = lower value 1.04 | locus YDL101C, strain DUN1, stronger effect = lower value 1.02 | locus YDL134C, strain PPH21, stronger effect = lower value 1.02 | locus YDL185W, strain tfp1, stronger effect = lower value 1.04 | locus YDL192W, strain arf1, stronger effect = lower value 1.02 | locus YDR001C, strain nth1, stronger effect = lower value 1.02 | locus YDR069C, strain doa4, stronger effect = lower value 1.04 | locus YDR101C, strain arx1, stronger effect = lower value 1.02 | locus YDR137W, strain rgp1, stronger effect = lower value 0.988 | locus YDR159W, strain sac3, stronger effect = lower value 0.999 | locus YDR162C, strain NBP2, stronger effect = lower value 1.03 | locus YDR195W, strain ref2 0.974 | locus YDR297W, strain sur2, stronger effect = lower value 1.01 | locus YDR318W, strain mcm21, stronger effect = lower value 1.03 | locus YDR334W, strain swr1, stronger effect = lower value 1.01 | locus YDR335W, strain msn5, stronger effect = lower value 0.998 | locus YDR388W, stronger effect = lower value 1.03 | locus YDR392W, strain spt3, stronger effect = lower value 0.968 | locus YDR502C, strain sam2, stronger effect = lower value 1.02 | locus YEL003W, strain gim4, stronger effect = lower value 1 | locus YEL037C, strain rad23, stronger effect = lower value 1.01 | locus YEL061C, strain CIN8 (second series), stronger effect = lower value 0.999 | locus YEL061C, strain CIN8, stronger effect = lower value 1.01 | locus YER015W, strain faa2, stronger effect = lower value 1.01 | locus YER016W, strain bim1, stronger effect = lower value 0.963 | locus YER110C, stronger effect = lower value 1.02 | locus YER111C, strain swi4, stronger effect = lower value 1.02 | locus YER155C, strain BEM2 (second series), stronger effect = lower value 1.02 | locus YER155C, strain BEM2, stronger effect = lower value 1.01 | locus YER167W, strain BCK2, stronger effect = lower value 1.02 | locus YFR010W, strain ubp6, stronger effect = lower value 1.01 | locus YGL078C, strain dbp3, stronger effect = lower value 1.03 | locus YGL086W, strain mad1, stronger effect = lower value 1.02 | locus YGL167C, strain pmr1, stronger effect = lower value 1.02 | locus YGL173C, strain kem1, stronger effect = lower value 1.03 | locus YGL227W, strain vid30, stronger effect = lower value 1.01 | locus YGL240W, strain doc1, stronger effect = lower value 1.03 | locus YGL248W, strain PDE1, stronger effect = lower value 1.03 | locus YGL253W, strain hxk2, stronger effect = lower value 1 | locus YGR078C, strain PAC10, stronger effect = lower value 1.03 | locus YGR135W, strain pre9, stronger effect = lower value 1.03 | locus YGR229C, strain SMI1, stronger effect = lower value 1.02 | locus YGR252W, strain gcn5, stronger effect = lower value 1.07 | locus YHR013C, strain ard1, stronger effect = lower value 0.986 | locus YHR027C, strain rpn1, stronger effect = lower value 1.01 | locus YHR030C, strain SLT2, stronger effect = lower value 1.01 and 1.04 | locus YHR079C, strain IRE1 (second series), stronger effect = lower value 1.04 | locus YHR079C, strain IRE1, stronger effect = lower value 1.04 | locus YHR094C, strain hxt1, stronger effect = lower value 1.02 | locus YHR129C, strain ARP1, stronger effect = lower value 1.01 | locus YHR142W, strain chs7, stronger effect = lower value 0.996 | locus YHR200W, strain rpn10, stronger effect = lower value 1.03 | locus YIL066C, strain RNR3, stronger effect = lower value 1.02 | locus YIL073C, strain SPO22, stronger effect = lower value 1.04 | locus YIL125W, strain kgd1, stronger effect = lower value 1.03 | locus YIR030C, strain dcg1, stronger effect = lower value 1.04 | locus YJL092W, strain hpr5, stronger effect = lower value 1.01 | locus YJL095W, strain BCK1 (second series), stronger effect = lower value 1 | locus YJL095W, strain BCK1, stronger effect = lower value 1.04 and 1.02 | locus YJL115W, strain asf1, stronger effect = lower value 1.02 | locus YJL129C, strain trk1, stronger effect = lower value 1.01 | locus YJL134W, strain LCB3, stronger effect = lower value 1.02 | locus YJL154C, strain vps35, stronger effect = lower value 0.995 | locus YJL164C, strain tpk1, stronger effect = lower value 0.984 | locus YJL166W, strain qcr8, stronger effect = lower value 1.02 | locus YJL168C, strain set2, stronger effect = lower value 1.02 | locus YJL187C, strain SWE1 (second series), stronger effect = lower value 1.03 | locus YJR043C, strain POL32, stronger effect = lower value 1 | locus YJR066W, strain TOR1, stronger effect = lower value 0.988 | locus YJR075W, strain HOC1, stronger effect = lower value 1.02 | locus YKL009W, strain mrt4, stronger effect = lower value 1.01 | locus YKL068W, stronger effect = lower value 1.03 | locus YKL085W, strain MDH1 (second series), stronger effect = lower value 1.06 | locus YKL085W, strain MDH1, stronger effect = lower value 1.06 | locus YKL160W, strain elf1, stronger effect = lower value 1.02 | locus YKL190W, strain CNB1, stronger effect = lower value 1.01 | locus YKR001C, strain vps1, stronger effect = lower value 1.03 | locus YKR026C, strain gcn3, stronger effect = lower value 1.06 | locus YKR091W, strain srl3, stronger effect = lower value 0.985 | locus YLL001W, strain dnm1, stronger effect = lower value 1.01 | locus YLL026W, stronger effect = lower value 0.991 | locus YLL041C, strain sdh2, stronger effect = lower value 1.01 | locus YLR027C, strain aat2, stronger effect = lower value 1.01 | locus YLR039C, strain RIC1, stronger effect = lower value 1.05 | locus YLR058C, strain SHM2, stronger effect = lower value 1.03 | locus YLR102C, strain apc9, stronger effect = lower value 1.03 | locus YLR113W, strain HOG1, stronger effect = lower value 1.04 | locus YLR221C, strain rsa3, stronger effect = lower value 0.997 | locus YLR258W, strain gsy2, stronger effect = lower value 1.01 | locus YLR262C, strain YPT6 (second series), stronger effect = lower value 1.04 | locus YLR262C, strain YPT6, stronger effect = lower value 1.04 | locus YLR268W, strain sec22, stronger effect = lower value 1.04 | locus YLR320W, strain mms22, stronger effect = lower value 1.01 | locus YLR330W, strain CHS5, stronger effect = lower value 1.02 | locus YLR342W, strain FKS1 (second series), stronger effect = lower value 1.03 | locus YLR342W, strain FKS1, stronger effect = lower value 1.01 | locus YLR357W, strain rsc2, stronger effect = lower value 1.02 | locus YLR370C, strain arc18, stronger effect = lower value 1.01 | locus YLR371W, strain rom2, stronger effect = lower value 1.03 | locus YLR384C, strain iki3, stronger effect = lower value 1.02 | locus YLR418C, strain cdc73, stronger effect = lower value 1.06 | locus YML016C, strain PPZ1, stronger effect = lower value 1.03 | locus YML032C, strain rad52, stronger effect = lower value 1.02 | locus YML120C, strain ndi1, stronger effect = lower value 1.02 | locus YML124C, strain tub3, stronger effect = lower value 1.03 | locus YMR058W, strain fet3, stronger effect = lower value 1.01 | locus YMR078C, strain ctf18, stronger effect = lower value 1.04 | locus YMR125W, strain sto1, stronger effect = lower value 1.01 | locus YMR129W, stronger effect = lower value 1.02 | locus YMR205C, strain PFK2, stronger effect = lower value 1 | locus YMR223W, strain ubp8, stronger effect = lower value 1.04 | locus YMR231W, strain pep5, stronger effect = lower value 1.01 | locus YMR307W, strain GAS1, stronger effect = lower value 0.99 | locus YNL067W, strain RPL9B, stronger effect = lower value 1.03 | locus YNL071W, strain lat1, stronger effect = lower value 1 | locus YNL128W, strain TEP1, stronger effect = lower value 1.03 | locus YNL153C, strain GIM3, stronger effect = lower value 1.02 | locus YNL183C, strain NPR1, stronger effect = lower value 0.99 | locus YNL209W, strain ssb2, stronger effect = lower value 1 | locus YNL233W, strain BNI4, stronger effect = lower value 1.02 | locus YNL248C, strain rpa49, stronger effect = lower value 0.947 | locus YNL250W, strain rad50, stronger effect = lower value 1 | locus YNL271C, strain bni1, stronger effect = lower value 1.04 | locus YNL298W, strain CLA4, stronger effect = lower value 1.03 | locus YNL307C, strain MCK1, stronger effect = lower value 1.03 | locus YNL322C, strain KRE1 (second series), stronger effect = lower value 1.02 | locus YNR049C, strain mso1, stronger effect = lower value 1.03 | locus YNR052C, strain pop2, stronger effect = lower value 1.02 | locus YOL012C, strain htz1 0.756 | locus YOL147C, strain pex11, stronger effect = lower value 1.04 | locus YOR001W, strain rrp6, stronger effect = lower value 1.02 | locus YOR061W, strain CKA2, stronger effect = lower value 1.03 | locus YOR069W, strain VPS5, stronger effect = lower value 1.01 | locus YOR070C, strain gyp1, stronger effect = lower value 0.995 | locus YOR080W, strain dia2, stronger effect = lower value 1.02 | locus YOR083W, strain WHI5, stronger effect = lower value 1.02 | locus YOR106W, strain vam3, stronger effect = lower value 1.03 | locus YOR136W, strain idh2, stronger effect = lower value 1.02 | locus YOR144C, strain elg1, stronger effect = lower value 1.03 | locus YOR184W, strain ser1, stronger effect = lower value 1.04 | locus YOR231W, strain MKK1, stronger effect = lower value 1.03 | locus YOR265W, strain rbl2, stronger effect = lower value 1.01 | locus YOR270C, strain vph1, stronger effect = lower value 1.01 | locus YOR290C, strain snf2, stronger effect = lower value 1.01 | locus YOR316C, strain cot1, stronger effect = lower value 1.04 | locus YPL051W, strain arl3, stronger effect = lower value 1.02 | locus YPL055C, strain LGE1, stronger effect = lower value 1.04 | locus YPL078C, strain atp4, stronger effect = lower value 1.02 | locus YPL106C, strain sse1, stronger effect = lower value 0.989 | locus YPL240C, strain hsp82, stronger effect = lower value 1 | locus YPL241C, strain CIN2, stronger effect = lower value 1.01 | locus YPL256C, strain CLN2, stronger effect = lower value 1.12 | locus YPR119W, strain clb2, stronger effect = lower value 1.03 | locus YPR141C, strain kar3, stronger effect = lower value 1.05 | locus YPR163C, strain tif3, stronger effect = lower value 1.04 | locus YPR167C, strain met16, stronger effect = lower value 1.04 | strain wtn01, stronger effect = lower value 1.01
